The values that follow come from PubChem BioAssay AID504406 (Broad Institute, 2011).

About 190 (0.059%) of roughly 320,000 compounds were called active. Shown is part of a subset that was picked to be rich in actives. Unmarked numbers belong to inactive results. Cut-off read from the data, not from the text of the source: active = inhibition above about 10% (passing the limit was not always enough); inconclusive = no clear call, values can overlap the other calls.

In the experiment the target is UDP-galactopyranose mutase (Mycobacterium tuberculosis (strain ATCC 25618 / H37Rv)) (UniProt P9WIQ1). The experiment in a line: blockers of Mtb UDP-galactopyranose mutase – biochemical, fluorescence polarization, single point, primary screen (AID 504406). Conditions: purified UGM, fluorescence polarization probe displacement; at 10 µM; active compounds read high.
Sequence of UDP-galactopyranose mutase (Mycobacterium tuberculosis (strain ATCC 25618 / H37Rv)) (P9WIQ1 whole entry, looked up): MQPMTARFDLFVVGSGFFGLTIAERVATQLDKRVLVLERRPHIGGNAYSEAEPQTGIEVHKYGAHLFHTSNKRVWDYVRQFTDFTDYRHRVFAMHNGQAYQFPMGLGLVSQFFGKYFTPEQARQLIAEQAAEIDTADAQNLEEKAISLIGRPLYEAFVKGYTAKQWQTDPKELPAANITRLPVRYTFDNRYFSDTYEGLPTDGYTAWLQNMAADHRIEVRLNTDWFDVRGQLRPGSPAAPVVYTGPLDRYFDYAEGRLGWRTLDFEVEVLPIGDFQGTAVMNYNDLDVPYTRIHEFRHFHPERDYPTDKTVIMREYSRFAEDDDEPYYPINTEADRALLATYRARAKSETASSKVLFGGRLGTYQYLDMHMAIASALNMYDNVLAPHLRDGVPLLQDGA
For the molecule `Nc1nc(NC(=O)/C=C/c2ccc(F)cc2)nn1-c1ccccc1`, the inhibition (usually the drop in the measured response relative to a control, in per cent) is -1.05%.

Regarding `O=C(NCc1ccco1)C1CCCN1S(=O)(=O)c1ccccc1C(F)(F)F` (stereo unspecified), the inhibition was 5.45%.

Consider `COc1ccc(N2CCN(S(=O)(=O)c3cc(Br)cnc3N)CC2)cc1`, for which the inhibition was 1.41%.

Regarding `Cn1c(=O)c2c(nc(OCc3cccnc3)n2Cc2ccccc2)n(C)c1=O`, the inhibition was 7.96%.

For the molecule `Cc1nn(C)cc1N1C(=O)c2cccc3c(N)ccc(c23)C1=O`, the inhibition was 31.9% (active).

On to `COc1ccc(CNS(=O)(=O)c2ccc(NC(=O)N3CCCCC3)cc2)cc1`, for which the inhibition is 0.444%.

Turning to `O=C(COc1cc(Cl)c(Cl)cc1Cl)NCCc1ccccn1`, the inhibition is 1.96%.

With `CC1CCC2(CC1)NC(=O)N(CC(=O)c1cccn1C)C2=O` (stereo unspecified), the inhibition is -1.14%.

For `CNC[C@@H]1Oc2c(NS(C)(=O)=O)cccc2C(=O)N([C@@H](C)CO)C[C@H]1C`, the inhibition was -0.151%.

`CCN1CC=C2C(C#N)=C(N)C(C#N)(C#N)[C@H](c3ccoc3)[C@H]2C1`: the inhibition is 13.1% (active).

Consider `CC(C)c1csc(CN2CCC(CO)(Cc3ccccc3)CC2)n1`, for which the inhibition is 1.24%.

On to `NC1=NC(=O)C(Cc2cccc(Cl)c2)S1` (stereo unspecified), for which the inhibition was -2.61%.

Consider `Cc1cccc(NC(=O)c2ccc3c(=O)n(CC4CCCO4)c(=S)[nH]c3c2)c1` (stereo unspecified), for which the inhibition was 0.387%.

For the molecule `COc1ccc(N(CC(=O)NC2CCCCC2)C(=O)CNC(=O)c2ccco2)c(OC)c1`, the inhibition is 2.4%.

For `CCOc1ccccc1-n1c(SCC(=O)N2CCCC2)nnc1-c1ccoc1C`, the inhibition is 0.65%.

For `Cn1c(=O)cc(OCC(=O)N2CCN(c3ccccc3F)CC2)c2ccccc21`, the inhibition was 0.591%.

`COc1ccc2[nH]c(C)c(CCN(Cc3cccs3)C(=S)Nc3ccccc3OC)c2c1`: the inhibition is 12.8% (active).

Turning to `Cc1cc(C)cc(N(CC(=O)NCC2CCCO2)S(=O)(=O)c2c(C)noc2C)c1` (stereo unspecified), the inhibition was -1.07%.

On to `COC(=O)c1c(NC(=O)COc2ccc(Cl)cc2Cl)sc2c1CC(C)(C)NC2(C)C`, for which the inhibition was -3.8%.

Take `COC(=O)C[n+]1cccc2ccccc21`: the inhibition is 13.9% (active).

For the molecule `CCCCN(CC)CCNC(=O)CCNC(=O)Cn1ccc2ccccc2c1=O`, the inhibition was 0.375%.

Regarding `COc1cccc(NC(=O)CN(C)CC(=O)c2c(N)n(Cc3ccccc3)c(=O)n(C)c2=O)c1`, the inhibition was 3.19%.

Turning to `COc1ccccc1CCC(=O)OCC(=O)N1CCN(S(=O)(=O)c2ccc(C)cc2C)CC1`, the inhibition is 2.52%.

Turning to `COc1ccc(C(C)NC(=O)C23CC4CC(CC(C4)C2)C3)cc1` (stereo unspecified), the inhibition is 0.347%.

Consider `CCOC(=O)C1(CCOc2ccccc2)CCN(Cc2ccc(C#CCCO)cc2)CC1`, for which the inhibition was -2.01%.

`Cc1ccc(N)cc1-n1c(C)ccc1C`: the inhibition is -4.8%.

Turning to `CC(C)(C)c1cc[n+](-c2[nH]c(=O)sc2/C=N/N=C(\[O-])c2ccccc2)cc1`, the inhibition was 0.838%.

Consider `O=c1c2cc(-c3ccccc3)sc2nc2n1N=C(c1cccs1)CS2`, for which the inhibition was 0.0849%.

For the molecule `Cn1c(=O)[nH]c(=O)c2c1nc(NCCCn1ccnc1)n2Cc1cccc(Br)c1`, the inhibition was 1.02%.

Regarding `Cc1ccc(-c2nn(-c3cccc(F)c3)cc2CNCCc2ccncc2)o1`, the inhibition was -3.08%.

For `CCc1ccc(C(=O)N2CCN(S(=O)(=O)c3sc(C(=O)O)c(C)c3C(=O)O)CC2)cc1`, the inhibition is 2.51%.

As for `COc1cc(OC)cc(/C(N)=N/O)c1`, the inhibition is 1.41%.

`Cc1ccc(NC(=O)Cc2nnc(SCC(=O)Nc3nncs3)n2C)cc1`: the inhibition is 1.58%.

Turning to `CCN1C(=NCc2ccc(OC)cc2)N[C@@H](CCc2ccccc2)[C@H](C(=O)NCc2ccc(OC)cc2)[C@H]1C`, the inhibition was 0.311%.

As for `Nc1ccc2nc3c(=O)[nH]c(=S)[nH]c3nc2c1`, the inhibition is 15.2% (active).

`COC(=O)C1=C(C(=O)OC)[C@@H]2N(C)c3ccccc3[C@@]23C[C@@H](C(=O)OC)N(C(C)=O)C3=N1`: the inhibition is -0.842%.

With `Cc1cccc(N(C)C(=O)CN2C(=O)COc3ccc(S(=O)(=O)N4CCCCCC4)cc32)c1`, the inhibition was -1.26%.

Take `Cc1ccc(S(=O)(=O)N2CCC(C)CC2)cc1C(=O)NCc1ccccn1`: the inhibition was -2.55%.

As to `O=[N+]([O-])c1cc(S(=O)(=O)Nc2cccc(Cl)c2)ccc1N=Nc1c(O)[nH]c2ccccc12`, the inhibition is 3.07%.

For `CC(C)CNC(=O)C(=O)NCC(c1ccc2c(c1)OCO2)N1CCOCC1` (stereo unspecified), the inhibition was -1.37%.

For the molecule `O=C(Cc1cccs1)NCc1cccc(C(F)(F)F)c1`, the inhibition was 0.316%.

For the molecule `COc1ccc(S(=O)(=O)N2CCN(C(=O)c3cc(C)oc3C)CC2)cc1`, the inhibition is -0.865%.

On to `Cc1ccc(NC(=O)c2ccn(C(=O)Nc3ccccc3)n2)c(C)c1`, for which the inhibition is 0.808%.

As for `COc1ccc([N+](=O)[O-])cc1N(CC(=O)Nc1ccccc1C(=O)N1CCOCC1)S(C)(=O)=O`, the inhibition was -1.48%.

As to `CCN(C(=O)CSc1cccc[n+]1[O-])c1ccccc1`, the inhibition is 1.75%.

As for `COc1ccccc1CNC(=O)c1ccc(N(C)S(=O)(=O)c2ccc(C)cc2)cc1`, the inhibition is -1.48%.

Take `CC(OC(=O)CCC(=O)c1ccccc1)C(=O)Nc1ccc(F)cc1` (stereo unspecified): the inhibition was 0.19%.

With `O=C(CSc1nnnn1-c1ccc(O)cc1)N1N=C(c2ccc3ccccc3c2)CC1c1ccccc1` (stereo unspecified), the inhibition is -0.544%.

Take `CN1CCN(Cc2nc3cc(NC(=O)COc4ccc([N+](=O)[O-])cc4)ccc3n2C)CC1`: the inhibition was -1.12%.

As to `O=C(NCCN1CCOCC1)c1cc(Sc2cccc(Cl)c2)nc2ccccc12`, the inhibition was -0.717%.

Regarding `CCOC(=O)N1CCC(Nc2c(NCCCN3CCN(CC)CC3)c(=O)c2=O)CC1`, the inhibition was -1.72%.

With `O=C(Cc1ccccc1F)NC1CCSc2ccccc21` (stereo unspecified), the inhibition was 1.04%.

On to `Nc1ncc(CN2CCCC(C(=O)Nc3ccc(-c4ccco4)cc3)C2)cn1` (stereo unspecified), for which the inhibition is -0.194%.

Take `CCN(CC(=O)Nc1cccc(S(N)(=O)=O)c1)Cc1nc2ccccc2c(=O)[nH]1`: the inhibition was 0.435%.

For `Cc1nnc(Nc2ccccc2F)s1`, the inhibition was -1.25%.

As to `CC(=O)C1=C(O)C(=O)N(c2ccc(S(N)(=O)=O)cc2)C1c1ccccc1F` (stereo unspecified), the inhibition was 3.63%.

`O=C(OCc1cc(=O)n2ccsc2n1)C1(c2ccc(Cl)cc2)CC1`: the inhibition is -0.701%.

As for `Cc1ccc(C2(c3ccc(C)cc3)NC(=O)N(Cc3c(C)noc3C)C2=O)cc1`, the inhibition is 2.04%.

With `Cc1cc(C(C)(C)C)cc(S(=O)(=O)Nc2ccc(C(=O)O)cc2)c1C`, the inhibition was 20% (active).

Turning to `N#CC1=C(N)C(C#N)(C#N)[C@H](c2ccsc2)[C@H]2COCC=C12`, the inhibition was 0.548%.

On to `O=C(C[n+]1cc(Br)cc2ccccc21)c1ccc(F)cc1`, for which the inhibition is -0.457%.

As for `CCc1ccc2c(c1)C1(NN=C(c3ccccc3)S1)C(=O)N2` (stereo unspecified), the inhibition is 1.69%.

Take `Oc1ccc2ccc3cccc[n+]3c2c1`: the inhibition was 45.7% (active).

As for `Cc1ccc(C(O)P(=O)(OC(C)C)c2ccc(N(C)C)cc2)cc1` (stereo unspecified), the inhibition is -1.46%.

On to `Cc1cccc(N(CC(=O)Nc2ccc(-c3nc4ccc(C)cc4s3)cc2)S(C)(=O)=O)c1`, for which the inhibition is -2.81%.

Turning to `CCc1ccc(Nc2n[n+](-c3ccccc3)c(-c3cccc(Cl)c3Cl)s2)cc1`, the inhibition is 1.25%.

Take `O=C(Nc1ccc([N+](=O)[O-])cc1)OCCc1ccccn1`: the inhibition was -0.463%.

With `COc1cc(/C=C/C(=O)OCC(=O)NC2CC2)cc(OC)c1OC`, the inhibition is 0.117%.

Turning to `C(=C\c1ccccc1)/CSc1nnc(-c2cccnc2)n1Cc1ccco1`, the inhibition was 1.26%.

`COc1ccc([N+](=O)[O-])cc1NC(=O)c1ccc(N(Cc2ccccc2C)S(C)(=O)=O)cc1`: the inhibition is 0.0791%.

As to `CN1CCN(S(=O)(=O)c2cccc(C(=O)N3CCc4ccccc43)c2)CC1`, the inhibition was 2.67%.

In the case of `O=C(NCC#CCSc1nnc(-c2cccc3ccccc23)o1)c1cccs1`, the inhibition is 0.904%.

Consider `O=c1c2ccccc2cnn1Cc1n[nH]c(=S)n1-c1ccccc1F`, for which the inhibition was -0.397%.

For the molecule `COCCCNC(=O)CC1C[C@H](C(=O)N2CCCCC2)[C@@]2(CCc3ccccc3)c3[nH]c4ccccc4c3CCN2C1=O` (stereo partly specified), the inhibition is -1.3%.

Consider `S=C(NCCc1ccccc1)N1CCn2cccc2C1c1ccncc1` (stereo unspecified), for which the inhibition is 0.92%.

For the molecule `COCCNc1nc2nonc2nc1N(C)Cc1ccc(C)cc1`, the inhibition is 0.32%.

For the molecule `CCN(CC)CCn1cnc2c1c(=O)n(CCOC(=O)c1cc(OC)c(OC)c(OC)c1)c(=O)n2C`, the inhibition is 0.786%.

With `CCOc1ccc(NC(=S)N2CCC(N(C)CC3CCCO3)CC2)cc1` (stereo unspecified), the inhibition is 1.59%.

Consider `COc1ccc(N2CCN(S(=O)(=O)CCNC(=O)C34CC5CC(CC(C5)C3)C4)CC2)cc1`, for which the inhibition is -0.995%.

For the molecule `Cc1cc(C)n(CCC(=O)N2CCN(S(=O)(=O)c3ccc(C)c(C)c3)CC2)n1`, the inhibition is -2.44%.

With `COc1cccc(CNC(=O)CCC2CCCN(C(=O)c3ccoc3C)C2)c1` (stereo unspecified), the inhibition was -0.384%.

As for `Clc1ccc(-c2cc(C3CCNCC3)[nH]n2)c(Cl)c1`, the inhibition is 1.34%.

Consider `CC(C)N1C(=S)SC(C)(C)C1n1oc(=O)n(-c2ccc(Cl)c(Cl)c2)c1=O` (stereo unspecified), for which the inhibition was -0.52%.

`Cc1ccc(C(=O)CSc2nc3ccccc3c(=O)n2N)o1`: the inhibition was -2.34%.

With `O=C(CCCN1C(=O)c2ccccc2C1=O)Oc1ccc(Cl)cc1`, the inhibition is 1.46%.

Take `COc1cccc(C2=CC(=O)C[C@H](c3ccc(OC)c(OC)c3)C2)c1`: the inhibition is -3.83%.

For `CC(C(=O)O)N1C(=O)c2cccc3cccc1c23` (stereo unspecified), the inhibition was 3.93%.

As for `O=C(CN1C(=O)c2ccc([N+](=O)[O-])cc2C1=O)Nc1nnc(C2CC2)s1`, the inhibition was 0.737%.

As to `Cc1nc(NCc2ccccc2)c(C(N)=O)c2c1COC(C)(C)C2`, the inhibition is -0.415%.

Take `COc1ccccc1NC(=O)C(C)OC(=O)c1ccc(-n2cnnn2)cc1` (stereo unspecified): the inhibition is -1.34%.

Consider `CCCCCCCCc1c(O)nc(-n2[nH]c(C)c(CCO)c2=O)[nH]c1=O`, for which the inhibition was 2.37%.
